Consider 104 compounds from PubChem BioAssay AID1458 (National Center for Advancing Translational Sciences (NCATS), 2008).

The campaign covered roughly 210,000 compounds. About 5,900 (2.8%) were called active. Roughly 5% stayed inconclusive and do not appear here. The sample holds actives, similar compounds and a random draw of the others, so the mix is not that of the screen. Unmarked numbers belong to inactive results. Calls follow the shape of the dose curve; as a rule, active = well fitted activation curve with a large enough effect; inconclusive = small, poorly fitted or top-dose-only effect; inactive = no such curve, though single readings can be large or run the other way.
Potency is read from the fitted curve at half-maximal effect.

This test can be described thus: qHTS Assay for Enhancers of SMN2 Splice Variant Expression. Also: nearly all actives have a fitted effect of over 55% in size. As to activity change, positive = activation: % of control where 0% means no effect. The conditions noted are these: HEK293 SMN2-luciferase splicing reporter, luminescence, 30-36 h; series mostly up to 46.1 µM; activity change, positive = activation: at the top concentration. In short, it runs like this: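 qHTS luciferase splicing reporter: luminescence rises when SMN2 exon 7 is included in transfected HEK293 cells. Compound exposure lasted 30-36 h at 37C, with 4.5 mM final sodium butyrate as control, followed by a ONE-Glo read.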
As to `CCOC(=O)Cc1ccc(NC(=O)Nc2c[nH]c(=O)[nH]c2=O)cc1`, the “activity change, positive = activation” value was -3.88%. As for `CS(=O)(=O)NCc1ccc(C(=O)NCc2ccccc2)cc1`, the “activity change, positive = activation” value is -3.72%.

Regarding `C=C(C)CSc1nnc(-c2ccc(C)cc2)n1N`, the Potency was 8.91 µM (active).

`COc1ccc2c(c1)CCc1c(C(=O)Nc3cc(C)ccc3O)noc1-2`: the “activity change, positive = activation” value was 21.9%. On to `CCOC(=O)C1CCCN(C(=O)Cn2ncc3c(C)n(Cc4ccc(F)cc4)c(C)c3c2=O)C1` (centres undefined), for which the “activity change, positive = activation” value was -22.8%. The same measure, in the same setting: the same measure for `Cc1ccc(Nc2c(-c3ccc(Cl)cc3)nc3sccn23)c(C)c1`: -10.5%; for `Cc1n[nH]c(=S)n1/N=C/c1ccc(Br)o1`: 2.13%; for `Cc1cc(NC(=O)Nc2ccccc2[N+](=O)[O-])no1`: 17.6%.

On to `CCOc1ccc(S(=O)(=O)c2cn(Cc3ccc(OC)cc3)c3ccc(F)cc3c2=O)cc1`, for which the “activity change, positive = activation” value is -6.28%. On the same count and under the same terms, the same measure for `CCc1cc2c(cc3c(=O)n(CC(=O)NCCc4ccc(OC)c(OC)c4)ncn32)s1`: -1.71%. Same read-out and setting: to `CCOC(=O)c1cc(NC(=O)c2ccc(F)cc2)c(=O)n2c1oc1ccccc12` belongs 6.19%; to `COc1ccc(-c2nn3c(-c4ccccc4)nnc3s2)cc1OC`, -2.56%. For the compound `Cc1nnc(SCC(=O)N2CCc3ccccc32)n1-c1ccccc1`, the “activity change, positive = activation” value was -11.7%. For `COc1ccc(NC(=O)CCc2nnc3n(CC(C)C)c(=O)c4ccccc4n23)cc1OC`, the “activity change, positive = activation” value is -12.1%. With `COc1ccccc1NC(=O)C1=C(C)NC(=O)NC1c1ccc(C)s1` (centres undefined), the “activity change, positive = activation” value is 1.35%. Same read-out and setting: the same measure for `CCCCC(CC)CNC(=O)C1CCN(S(=O)(=O)c2cccc3nsnc23)CC1` (centres undefined): 2.83%. For the compound `Cc1cc(-c2csc(N)n2)c(C)n1Cc1ccccc1`, the “activity change, positive = activation” value is -2.13%. On the same count and under the same terms, the same measure for `Cc1ccc(Cn2ccc(NC(=O)c3cc(C(C)C)on3)n2)cc1`: 6.87%; for `COc1cccc(OC)c1C(=O)Nc1nnc(C(C)C)s1`: -3.99%. Take `COc1ccc2nc(Nc3nc4cc5c(cc4s3)OCCO5)sc2c1`: the Potency was 20 µM (active). Consider `Cc1nn(-c2ccc([N+](=O)[O-])cc2)c(N)c1-c1ccccc1`, for which the Potency was 10 µM (active). Regarding `O=[N+]([O-])c1cc(Br)c(O)c(/C=N/Nc2nc3ccccc3s2)c1`, the “activity change, positive = activation” value was -60.1%. As to `CCc1ccc2oc(-c3ccc(N)cc3)nc2c1`, the Potency was 1 µM (active). Take `COC(=O)c1cn(-c2ccccc2)nc1-c1cccnc1`: the “activity change, positive = activation” value is -22%.

For the compound `CCOC(=O)c1ccc(N2C(=O)c3n[nH]c(-c4ccco4)c3C2c2ccc(O)cc2)cc1` (centres undefined), the “activity change, positive = activation” value was -28.6%. The same measure, in the same setting: to `Cn1c(=O)c2c(nc(SCC(=O)Nc3ccc(F)cc3)n2Cc2ccccc2)n(C)c1=O` belongs -3.7%; to `O=C(Nc1cccc2cccnc12)c1cccc2c(Br)cccc12`, 2.49%. Turning to `Cc1ccc(Cl)cc1NC(=O)CCS(=O)(=O)c1ccc(Br)s1`, the “activity change, positive = activation” value was -15.5%.

Turning to `COc1ccc(CCN2C(=O)N(c3cccc(OC)c3)C(=O)C2CC(=O)Nc2ccccc2)cc1` (centres undefined), the “activity change, positive = activation” value was -6.97%.

`CC(=O)c1cccc(NC(=O)N2CCCC2C(=O)NCCc2ccccc2)c1` (centres undefined): the “activity change, positive = activation” value was 12.8%. For `O=C(Cc1ccccc1)NNC(=O)C1CCN(c2ncccn2)CC1`, the “activity change, positive = activation” value is 4.38%.

As for `Cc1ccc(S(=O)(=O)NCCN2CCOCC2)cc1C`, the “activity change, positive = activation” value is 38.2%. As to `CCOC(=O)c1c(NC(=O)Cc2coc3ccc(CC)cc23)sc2c1CCC2`, the “activity change, positive = activation” value is -0.233%. Same read-out and setting: the same measure for `O=C(Nc1ccn(Cc2ccc(F)cc2)n1)c1ccncc1`: -62.6%. The same measure, in the same setting: to `Cc1c(NC(=O)c2cc(=O)c3ccccc3o2)c(=O)n(-c2ccccc2)n1C` belongs -4.74%.

As to `Cc1ccnc(NC(=O)c2ccoc2C)c1`, the Potency was 15.8 µM (active). As to `COCC(=O)N1CCC2(CCCN(c3ccccc3)C2)CC1`, the “activity change, positive = activation” value was -3.22%. Turning to `COc1cccc(NC(=O)CC2C(=O)NCCN2C(=S)Nc2ccc(F)cc2)c1` (centres undefined), the “activity change, positive = activation” value was -6.38%. Same read-out and setting: to `CCN1CCN(c2cc(C)c3cc(NC(=O)c4cc(Cl)ccc4OC)ccc3n2)CC1` belongs -12.2%; to `CCOC(=O)c1c(NC(C)=O)c2c3c(sc2n1Cc1c(C)cc(C)cc1C)CCCC3`, -5.97%; to `Cc1ccc(NC(=O)NC(=O)CSc2nnc(-c3ccc(OC(F)F)cc3)n2N)c(C)c1`, -13.8%. Still for that read-out and setting: the same measure for `Cc1cccc(N2CCN(C3=C(c4ccccc4)C(=O)c4ccccc43)CC2)c1C`: 1.91%.

Turning to `COc1ccc(NC(=O)NC(C)c2c(-n3cccc3)sc(C)c2C)cc1OC` (centres undefined), the “activity change, positive = activation” value was -12.4%. On the same count and under the same terms, to `COc1ccc(N2CCN(C(=O)CSc3ncnc4c3cnn4-c3ccc(OC)cc3)CC2)cc1` belongs -25.5%.

Turning to `COc1cc(/C=C2/C(=O)ON=C2C)ccc1OCc1cccc(F)c1`, the Potency was 12.6 µM (active). In the case of `COC(=O)c1sccc1NC(=O)c1csc2c1CCCC2`, the “activity change, positive = activation” value is 32.6%. In the case of `NNC(=O)c1ccc(Cl)cc1Cl`, the “activity change, positive = activation” value was -3.46%. As to `COc1ccc(-c2csc(-c3c(N)c(C(=O)c4ccc(OC)c(OC)c4)n4ccccc34)n2)cc1`, the “activity change, positive = activation” value is 3.5%.

As to `CC1=Nc2cc(C(=O)N3CCC(C)CC3)ccc2Sc2ccc(Cl)cc21`, the “activity change, positive = activation” value is -32.5%. Same read-out and setting: to `O=C(CCn1c(SCC(=O)c2ccccc2)nc2ccccc2c1=O)NCc1ccc(F)cc1` belongs 2.41%; to `CCCCn1c(CNC(=O)C23CC4CC(CC(C4)C2)C3)nnc1SCC(=O)Nc1ccc(C)cc1`, 5.94%. For `COc1ccc(Cn2c(=O)n(-c3ccccc3C)c(=O)c3c4c(sc32)CN(C(C)=O)CC4)cc1`, the “activity change, positive = activation” value is 8.31%. For `Cc1ccc2oc(C(=O)Nc3ccc(S(=O)(=O)N4CCCCCC4)cc3)cc(=O)c2c1`, the “activity change, positive = activation” value was 5.39%. Consider `O=C(CSCc1ccc(Cl)cc1)N1CCN(Cc2ccc3c(c2)OCO3)CC1`, for which the “activity change, positive = activation” value is -32.9%.

Regarding `COc1ccc(OC)c(-c2csc(-c3c(N)c(C(=O)c4ccccc4)n4ccccc34)n2)c1`, the “activity change, positive = activation” value is -0.921%. Same read-out and setting: the same measure for `Cc1cccc(C(C)C)c1NC(=O)C(NS(=O)(=O)c1cccc2nsnc12)c1ccccc1` (centres undefined): -1.11%; for `C/C(=N/NC(=O)c1ccc(NC(=O)c2ccc(F)cc2)cc1)c1ccccc1`: 10.8%; for `CCOC(=O)c1cccc(NC(=O)C(Cc2ccccc2)NS(=O)(=O)c2cccc3nsnc23)c1` (centres undefined): -63.8%. Take `Cc1ccc(-n2cc3ccc([N+](=O)[O-])cc3n2)cc1`: the Potency was 1.26 µM (active). For the compound `COc1ccc(S(=O)(=O)c2c(Nc3cccc(Cl)c3)sc(C(=O)c3ccccc3)c2N)cc1`, the Potency result was “inactive”.

`O=C(Nc1ccon1)c1sc2ccccc2c1Cl`: the Potency was 17.8 µM (active). For the compound `Oc1cccc2ccc(/C=C/c3ccc(Br)s3)nc12`, the Potency was 8.91 µM (active). Take `COc1ccc(-c2csc(-c3cccs3)n2)cc1OC`: the Potency is 14.1 µM (active). As to `COc1ccc(-c2csc(NC(=O)COC(=O)c3ccc(Br)o3)n2)cc1`, the Potency is 0.794 µM (active). Consider `CC(C)Sc1oc(-c2cccs2)nc1S(=O)(=O)c1ccc(Cl)cc1`, for which the “activity change, positive = activation” value was 0.89%.

For the compound `O=C(Nc1ccn(Cc2ccccc2)n1)c1n[nH]c([N+](=O)[O-])c1Cl`, the Potency was 3.16 µM (active). `COc1ccc(CCNC(=O)CCc2c(C)nc3c(c(C)nn3-c3ccc(C)c(C)c3)c2C)c(OC)c1OC`: the “activity change, positive = activation” value is 10.6%. For `O=c1oc(-c2ccco2)nc2sc3c(c12)CCCCC3`, the Potency was 14.1 µM (active).

Regarding `CC(C)(C)NC(=O)CSc1nc(-c2ccc(F)cc2)cc(C(F)(F)F)n1`, the “activity change, positive = activation” value was 17.7%. Same read-out and setting: to `O=C(CCS(=O)(=O)c1ccccc1)Nc1nc2c(s1)CCCC2` belongs -6.46%. Still for that read-out and setting: the same measure for `CS(=O)(=O)c1ccc2c(c1)SC1=NC(=O)/C(=C/c3ccco3)C(=N)N12`: 9.12%; for `Cc1cc(O)cc(O)c1C(=O)Cc1cnn(-c2ccccc2)c1`: -16.1%. With `COc1ccc(OCc2cccc(C(=O)N3CCCC3)c2)cc1`, the Potency is 2.51 µM (active). On to `CCSc1nnc(-c2cc3c(s2)-c2ccccc2CC3)o1`, for which the Potency was 15.8 µM (active). With `CN(C)CCN=c1cc(-c2ccccc2)oc2ccc(Cl)cc12`, the Potency was 15.8 µM (active).

As to `CNc1nc(Nc2ccc(C)c(Cl)c2)nc(N)c1[N+](=O)[O-]`, the Potency was 11.2 µM (active). On to `CC(C)CC(=O)NC(=S)NCc1ccccc1`, for which the “activity change, positive = activation” value was 12.2%. On the same count and under the same terms, to `CCCOC(=O)c1cc2ccccc2oc1=O` belongs -9.46%; to `NC(=NC(=O)c1ccccc1)N1CCOCC1`, 8.74%. The same measure, in the same setting: the same measure for `O=C(NCCCN1CCN(c2cccc(Cl)c2)CC1)c1nnc(Cc2ccc(F)cc2Cl)o1`: -27.3%; for `COc1cccc(Cn2c(SCc3ccc(C(=O)N4CCC(C)CC4)cc3)nc3ccncc32)c1`: -57.7%; for `O=C(c1ccc2c(c1)N(Cc1ccccc1)C(=O)c1ccccc1S2(=O)=O)N1CCCC1`: -0.292%. Still for that read-out and setting: to `NS(=O)(=O)c1ccc(Nc2nc(-c3ccccc3)cs2)cc1` belongs -10.2%.

On to `COc1ccc(-n2c(SCC(N)=O)nc3c(oc4ccccc43)c2=O)cc1`, for which the “activity change, positive = activation” value is -12.5%. On the same count and under the same terms, the same measure for `Cc1ccccc1NC(=O)c1cc2c([nH]c1=O)CC(C)(C)CC2=O`: 14.6%; for `OC(COc1ccc2ccccc2c1)Cn1cncn1` (centres undefined): 10.2%.

For the compound `COc1ccc(OC)c(NC(=O)/C=C/c2ccc(C)o2)c1`, the “activity change, positive = activation” value is -0.29%. Still for that read-out and setting: to `CCc1nonc1NC(=O)c1oc2ccc(Cl)cc2c1C` belongs 13.4%. Still for that read-out and setting: the same measure for `CC(C)CNC(=S)Nc1ccc(F)cc1`: 26.9%; for `C=Cc1ccc(Cn2c(C(=O)OC)cc3sc(C)cc32)cc1`: 18.4%. On the same count and under the same terms, to `S=C(Nc1ccc(Br)cc1Cl)NC1CCN(Cc2ccccc2)CC1` belongs -68.5%. With `CCOC(=O)c1c(C)[nH]c(C2=NNC(=NC(C)COC)SC2)c1C` (centres undefined), the Potency was 3.16 µM (active). On to `CC(=O)Nc1ccc(/C=N/NC(=O)c2cccs2)cc1`, for which the Potency is 17.8 µM (active). Take `COc1ccc(C(=O)/C=C/Nc2ccccn2)cc1`: the Potency is 1.41 µM (active). As to `Cc1cccc(OCC(=O)N(Cc2ccc(C(C)C)cc2)Cc2ccco2)c1C`, the “activity change, positive = activation” value was 2.91%. Same read-out and setting: to `O=C(CN1C(=O)COc2ccccc21)Nc1ccc(F)cc1` belongs 6.4%. In the case of `CCNS(=O)(=O)c1cc(-c2nnc(Nc3cccc(C(F)(F)F)c3)c3ccccc23)ccc1C`, the “activity change, positive = activation” value was -4.9%. Same read-out and setting: to `COc1ccc(C(=O)Nc2ccc(CN3CCOCC3)cc2)cc1` belongs -18%. `O=C(Nc1ccc(Cl)cn1)c1ccc2c(c1)OCCO2`: the Potency was 2.51 µM (active). Take `COc1ccc(NC(=O)CC2COc3ccccc3O2)c(OC)c1` (centres undefined): the “activity change, positive = activation” value was -9.35%. Still for that read-out and setting: to `O=C(NCc1ccccc1Cl)c1csc2c1CCCCC2` belongs 5.72%.

Regarding `N#Cc1c(NC(=O)C2CC(Cl)=CCC2C(=O)O)sc2c1CCCCC2` (centres undefined), the “activity change, positive = activation” value is -0.264%.

As to `Nn1c(SCC(=O)Nc2nccs2)nncc1=O`, the “activity change, positive = activation” value was 22.1%. Take `CCOc1ccccc1C(=O)NC1(C(F)(F)F)NC(=O)N(CCc2ccc(OC)c(OC)c2)C1=O` (centres undefined): the “activity change, positive = activation” value is -22.8%.
